Screens: PubChem BioAssay, Broad Institute
aSyn UTR act: Activators via SNCA 5'UTR binding, MLPCN; alpha-synuclein 5'UTR reporter, activators screen; activity score, % (tested at 7.5 µM), hits read low; hit rate 7.1% among 300,000; in the data active means activity score below about -60%
Numbers stand for hits. A selection follows.

Screening COC(=O)c1c(-c2ccccc2)csc1NC(=O)c1c(-c2ccccc2)noc1C returned aSyn UTR act inactive.
Screening c1ccc(OCc2cc(-c3ccccc3)no2)cc1 returned aSyn UTR act -169.4.
`Cc1cccc(C(=O)NC2=NCCS2)c1` gave aSyn UTR act -56.3.
For Nc1nccc(/C=C/c2ccc(Cl)cc2)n1 the results were aSyn UTR act -112.
For Nc1ccccc1C(=O)NNC1=C(C(=O)C(F)(F)F)CCC1 the results were aSyn UTR act -277.8.
`O=C(Nc1cnc2ccccc2c1)N1CCOCC1` gave aSyn UTR act -109.1.
`COc1ccccc1C(CCNCc1ccc(N(C)C)cc1)c1ccc(OC(C)C)cc1` (stereo not drawn) gave aSyn UTR act inactive.
Screening Clc1ccc(OCCSc2ncccn2)c(Br)c1 returned aSyn UTR act -114.1.
Screening C/C(=N/NC(=O)c1ccccn1)c1ccncc1 returned aSyn UTR act -116.
Screening O=C(c1ccc(CS(=O)c2ccccc2Cl)o1)N1CCN(c2ccccc2)CC1 (stereo not drawn) returned aSyn UTR act inactive.
Screening CC(C)CCNC(=O)C(=O)Nc1ccccc1 returned aSyn UTR act -155.2.
`Nc1ccccc1C(=O)Nc1ccc(Cl)cc1Cl` gave aSyn UTR act -119.6.
CCCCCCSc1nsc(NC(C)=O)n1 was read as aSyn UTR act -96.9.
O=C(CN1C(=O)NC2(CCCCCC2)C1=O)c1ccc2c(c1)OCCO2 was read as aSyn UTR act -154.
For COCCCNC(=O)COC(=O)c1ccc(-c2nc3ccccc3s2)s1 the results were aSyn UTR act -68.
CCOC(=O)C1CCN(c2ncnc3c(C)csc23)CC1 was read as aSyn UTR act -69.
Screening Cc1ccc(N=C(c2cccs2)N2CCOCC2)cc1 returned aSyn UTR act -65.8.
Screening COc1cccc(C(=O)Cn2c(=N)n(C)c3ccccc32)c1 returned aSyn UTR act inactive.
`O=S(=O)(c1ccc(Cl)c(Cl)c1)c1snnc1-c1ccccc1` gave aSyn UTR act inactive.
C/C(CC(=O)Nc1cc(C)ccn1)=N\NC(=O)COc1cccc(C)c1 was read as aSyn UTR act -110.4.
For CCC[C@H](CN[C@@H](CNC)[C@H](C)CC)NCCc1cc(C(F)(F)F)cc(C(F)(F)F)c1 the results were aSyn UTR act inactive.
`COC(=O)c1ccc(CN2C(=O)NC(Cc3c[nH]c4ccccc34)C2=O)cc1` (stereo not drawn) gave aSyn UTR act -95.
Screening COc1ccc(/C=C2\CN(Cc3ccccc3)C/C(=C\c3ccc(OC)cc3OC)C2=O)c(OC)c1 returned aSyn UTR act -68.
For Cc1cccc(C)c1N=C1SC(CC(=O)Nc2c(C)cccc2C)C(=O)N1CCc1ccccn1 (stereo not drawn) the results were aSyn UTR act inactive.
`Cc1cccc(NC2=C(NC(=O)c3ccccc3)C(=O)c3ccccc3C2=O)c1` gave aSyn UTR act -101.6.
COc1cc(/C=N/Nc2nc3ccccc3[nH]2)cc(OC)c1O was read as aSyn UTR act -100.3.
Screening Cc1ccc(-c2nc(CS(=O)(=O)CC(=O)NC3CCC(C)CC3)c(C)o2)cc1 (stereo not drawn) returned aSyn UTR act -102.
Cc1cc(NC(=O)C(C)C)ncc1NC(=O)c1ccccn1 was read as aSyn UTR act -88.
`CCOC(=O)c1ccc(-c2ccc3c(c2)CCC3)nc1C` gave aSyn UTR act -99.
Screening COc1cccc(NS(=O)(=O)NC(=O)c2c[nH]c3ccccc23)c1 returned aSyn UTR act -63.
For COc1ccc2nc(N3CCCC3)c(C#N)cc2c1 the results were aSyn UTR act -105.
CC(=O)c1c(C)oc2ccc(N(C(C)=O)S(=O)(=O)c3ccc(Cl)c([N+](=O)[O-])c3)cc12 was read as aSyn UTR act inactive.
For CCCc1cc(C(=O)Nc2ccccc2SC)no1 the results were aSyn UTR act -155.5.
`O=C(CSc1ccc(-c2ccccc2)nn1)Nc1ccc2c(c1)OCCO2` gave aSyn UTR act -148.
Screening CCOC(=O)/C(C#N)=C/c1c[nH]c2ccccc12 returned aSyn UTR act -66.2.
`Brc1cccc(OCCSc2ncccn2)c1` gave aSyn UTR act -69.3.
For Cc1ccc2cc(NC(=O)c3ccccc3C)ccc2n1 the results were aSyn UTR act -195.
`COc1cccc(C(=O)Nc2ccc(NC(C)=O)cn2)c1` gave aSyn UTR act -129.2.
Screening CCN(CC)C(=O)CCc1nnc(Cc2cccc(C(F)(F)F)c2)o1 returned aSyn UTR act -177.1.
Cc1cc(CC(C)C)n(-c2nc3ccccc3c(=O)n2OCc2ccccc2)n1 was read as aSyn UTR act -75.
CCOC(=O)C(=Cc1ccc(-c2ccsc2C(=O)OC)o1)C(=O)OCC was read as aSyn UTR act -88.
For C=CCOc1ccc(C(=O)Nc2ccc(OCC)cc2)cc1 the results were aSyn UTR act -70.
Screening Cc1nc(Nc2ccccc2)sc1C(=O)Nc1ccccc1 returned aSyn UTR act -102.4.
Cc1ccnc(NC(=O)Nc2ccc(F)cc2)c1 was read as aSyn UTR act -86.
For COc1ccc(N2CCCC2)c(NC(=O)c2ccc([N+](=O)[O-])o2)c1 the results were aSyn UTR act -70.
`CCC(Oc1ccccc1)C(=O)Nc1ccc(-c2nnc(-c3ccco3)o2)cc1` (stereo not drawn) gave aSyn UTR act -97.
Screening CC(=NC1CC1)C1=C(O)c2ccccc2C1=O returned aSyn UTR act -177.
